Activity calls are given as the source filed them. The calls were made as follows: active = hit-call score of the fitted dose curve at least 0.9, where 1 is the maximum; inactive = score below 0.9.
Tests used:
Conditions in all cases: mRNA level, 48 h; actives raise or lower the signal
[1] = read-out: DNA damage-inducible transcript 3 (DDIT3), DDIT3 (gene 1649); assay: LTEA_HepaRG_DDIT3: Life Technologies and Expression Analysis (LTEA) Assay for DNA damage-inducible transcript 3 (DDIT3) using HepaRG (AID 2283488)
Procedure, shortened: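 Cells are human HepaRG liver cells treated for 48 h with eight half-log concentrations up to 100 uM in 0.5% DMSO. Transcript levels come from qRT-PCR normalized to three housekeeping genes, with activity fitted in both directions relative to vehicle.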

[2] = read-out: Early growth response protein 1 (EGR1) transcription factor, EGR1 (gene 1958); assay: LTEA_HepaRG_EGR1: Life Technologies and Expression Analysis (LTEA) Assay for Early growth response protein 1 (EGR1) transcription factor using HepaRG (AID 2283490)
Procedure, shortened: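 EGR1 expression change in human HepaRG after 48 h chemical exposure, assessed by housekeeping-normalized qRT-PCR; concentration-response up to 100 uM, fitted in both directions against DMSO controls.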

[3] = read-out: Ezrin (EZR), EZR (gene 7430); assay: LTEA_HepaRG_EZR: Life Technologies and Expression Analysis (LTEA) Assay for Ezrin (EZR) using HepaRG (AID 2283491)
Procedure, shortened: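 HepaRG, 48 h chemical exposure, 8-pt half-log series from 100 uM, 0.5% DMSO vehicle, duplicates. Read-out: EZR mRNA by TaqMan qRT-PCR (Fluidigm array), housekeeping-normalized; bidirectional curve fit vs DMSO baseline.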

[4] = read-out: Cytochrome P450 3A7 (Homo sapiens) (UniProt P24462); assay: LTEA_HepaRG_CYP3A7: Life Technologies and Expression Analysis (LTEA) Assay for CYP3A7 using HepaRG (AID 2283492)
Procedure, shortened: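 Human HepaRG liver cells, 48 h post-plating, switched to serum-free induction medium and exposed in duplicate for 48 h. Dosing: 100 uM top, half-log dilutions, 8 points, 0.5% DMSO vehicle. Read-out: CYP3A7 mRNA, gain or loss fitted against DMSO baseline.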

[5] = read-out: Fatty Acid-Binding Protein 1 (FABP1), FABP1 (gene 2168); assay: LTEA_HepaRG_FABP1: Life Technologies and Expression Analysis (LTEA) Assay for Fatty Acid-Binding Protein 1 (FABP1) using HepaRG (AID 2283494)
Procedure, shortened: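 Values reflect bidirectional concentration-response fitting of FABP1 mRNA change against 0.5% DMSO controls. Human HepaRG cultures received eight half-log doses (top 100 uM) for 48 h; expression quantified by TaqMan qRT-PCR with housekeeping-gene normalization.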

[6] = read-out: Glutathione S-Transferase (GSTA2), GSTA2 (gene 2939); assay: LTEA_HepaRG_GSTA2: Life Technologies and Expression Analysis (LTEA) Assay for Glutathione S-Transferase (GSTA2) using HepaRG (AID 2283497)
Procedure, shortened: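 Oxidative-stress marker GSTA2 is quantified by TaqMan qRT-PCR in HepaRG cultures treated 48 h across an eight-point range to 100 uM. Expression is normalized to endogenous controls and compared with 0.5% DMSO vehicle.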

[7] = read-out: Glutamate-cysteine ligase catalytic (GCLC), GCLC (gene 2729); assay: LTEA_HepaRG_GCLC: Life Technologies and Expression Analysis (LTEA) Assay for Glutamate-cysteine ligase catalytic (GCLC) using HepaRG (AID 2283498)
Procedure, shortened: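 Oxidative-stress marker GCLC is measured as mRNA change in human HepaRG liver cells after 48 h chemical treatment in 0.5% DMSO, eight concentrations from 100 uM. Activity is fitted bidirectionally against vehicle.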

[8] = read-out: growth arrest and DNA damage 45 (GADD45G), GADD45G (gene 10912); assay: LTEA_HepaRG_GADD45G: Life Technologies and Expression Analysis (LTEA) Assay for growth arrest and DNA damage 45 (GADD45G) using HepaRG (AID 2283499)
Procedure, shortened: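 Gain or loss of GADD45G mRNA, quantified by TaqMan qRT-PCR against three housekeeping genes, is fitted in both directions relative to 0.5% DMSO. Human HepaRG cultures receive test chemical for 48 h at up to 100 uM.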

[9] = read-out: Glutamate-cysteine ligase regulatory (GCLM), GCLM (gene 2730); assay: LTEA_HepaRG_GCLM: Life Technologies and Expression Analysis (LTEA) Assay for Glutamate-cysteine ligase regulatory (GCLM) using HepaRG (AID 2283500)
Procedure, shortened: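 Endpoint is GCLM transcript level by qRT-PCR, normalized to three housekeeping genes, after 48 h chemical exposure of human HepaRG cells (0.5% DMSO vehicle, top 100 uM, half-log dilutions). Fitting was bidirectional relative to DMSO.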

[10] = read-out: Glutathione S-transferase M3 (GSTM3), GSTM3 (gene 2947); assay: LTEA_HepaRG_GSTM3: Life Technologies and Expression Analysis (LTEA) Assay for Glutathione S-transferase M3 (GSTM3) using HepaRG (AID 2283501)
Procedure, shortened: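 HepaRG, plated 48 h, then serum-free induction medium; test chemical 48 h, duplicate; 100 uM top, half-log x8, 0.5% DMSO. Read-out: GSTM3 mRNA (TaqMan qRT-PCR, Fluidigm array). Bidirectional fit vs DMSO.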

[11] = read-out: Heat shock 70 kDa protein 1 (HSPA1A), gene 3303; assay: LTEA_HepaRG_HSPA1A: Life Technologies and Expression Analysis (LTEA) Assay for Heat shock 70 kDa protein 1 (HSPA1A) using HepaRG (AID 2283502)
Procedure, shortened: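 Cells were plated and cultured for 48 h, then switched to serum-free induction medium. Chemicals were added at eight half-log concentrations up to 100 uM for 48 h. RNA was then isolated and HSPA1A measured by qRT-PCR with bidirectional curve fitting against DMSO.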

[12] = read-out: Hypoxia-inducible factor 1-alpha (Homo sapiens) (UniProt Q16665); assay: LTEA_HepaRG_HIF1A: Life Technologies and Expression Analysis (LTEA) Assay for Hypoxia-inducible factor 1 (HIF1A) Trancription factor using HepaRG (AID 2283503)
Procedure, shortened: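 HIF1A transcript level read by qRT-PCR (ACTB, GAPDH, POLR2A normalization) after 48 h chemical exposure of HepaRG cultures. Eight half-log concentrations, top 100 uM, 0.5% DMSO vehicle, duplicates; bidirectional curve fit against DMSO baseline.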

[13] = read-out: 3-Hydroxy-3-Methylglutaryl-CoA Synthase 2 (HMGCS2), HMGCS2 (gene 3158); assay: LTEA_HepaRG_HMGCS2: Life Technologies and Expression Analysis (LTEA) Assay for 3-Hydroxy-3-Methylglutaryl-CoA Synthase 2 (HMGCS2) using HepaRG (AID 2283504)
Procedure, shortened: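 HepaRG, plated 48 h then switched to serum-free induction media; cmpd 8-pt, max 100 uM, 1/2-log, 0.5% DMSO, n=2, 48 h. HMGCS2 mRNA by Fluidigm TaqMan qRT-PCR, ACTB/GAPDH/POLR2A norm; bidirectional fit vs DMSO.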

HGF (gene 3082) = assay: LTEA_HepaRG_HGF: Life Technologies and Expression Analysis (LTEA) Assay for Hepatocyte Growth Facto (HGF) using HepaRG (AID 2283505)
Procedure, shortened: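 Read-out is HGF transcript level by qRT-PCR, normalized to three housekeeping genes, fitted bidirectionally against 0.5% DMSO vehicle. Human HepaRG cells received test chemicals for 48 h at up to 100 uM.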

[14] = read-out: Insulin Like Growth Factor 1 (IGF1), IGF1 (gene 3479); assay: LTEA_HepaRG_IGF1: Life Technologies and Expression Analysis (LTEA) Assay for Insulin Like Growth Factor 1 (IGF1) using HepaRG (AID 2283506)
Procedure, shortened: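 Cells are thawed, plated and cultured 48 h, then exposed in duplicate to chemical (highest 100 uM, half-log steps, 0.5% DMSO) for another 48 h. Total RNA is analysed by Fluidigm qRT-PCR for IGF1 expression relative to vehicle.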

[15] = read-out: Intercellular Adhesion Molecule 1 (ICAM1), ICAM1 (gene 3383); assay: LTEA_HepaRG_ICAM1: Life Technologies and Expression Analysis (LTEA) Assay for Intercellular Adhesion Molecule 1 (ICAM1) using HepaRG (AID 2283507)
Procedure, shortened: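 Readout is qRT-PCR mRNA level, normalized to three housekeeping genes and fitted bidirectionally against 0.5% DMSO vehicle. Human HepaRG cultures received compound for 48 h, top concentration 100 uM with half-log dilutions.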

[16] = read-out: Pro-epidermal growth factor (Homo sapiens) (UniProt P01133); assay: LTEA_HepaRG_EGF: Life Technologies and Expression Analysis (LTEA) Assay for Epidermal growth factor (EGF) using HepaRG (AID 2283489)
Procedure, shortened: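 HepaRG, 48 h dosing, 100 uM top, half-log x8, 0.5% DMSO. Readout: TaqMan qRT-PCR (Fluidigm array), housekeeping-normalized. Gain or loss of signal fit vs DMSO.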

CYP3A5 (gene 1577) = assay: LTEA_HepaRG_CYP3A5: Life Technologies and Expression Analysis (LTEA) Assay for CYP3A5 using HepaRG (AID 2283493)
Procedure, shortened: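 Human HepaRG hepatic cells receive 48 h chemical treatment at eight concentrations (half-log steps from 100 uM) in 0.5% DMSO. Expression of CYP3A5 is quantified by Fluidigm qRT-PCR and normalized to three reference genes.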

[17] = read-out: Cytochrome P450 4A22 (Homo sapiens) (UniProt Q5TCH4); assay: LTEA_HepaRG_CYP4A22: Life Technologies and Expression Analysis (LTEA) Assay for Cytochrome P450 4A22 (CYP4A22) using HepaRG (AID 2283495)
Procedure, shortened: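 Readout is CYP4A22 transcript induction or loss, quantified by qRT-PCR and normalized to ACTB, GAPDH and POLR2A. Human HepaRG cells receive test chemicals for 48 h at eight half-log concentrations from 100 uM in 0.5% DMSO.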

[18] = read-out: Cytochrome P450 7A1 (Homo sapiens) (UniProt P22680); assay: LTEA_HepaRG_CYP7A1: Life Technologies and Expression Analysis (LTEA) Assay for Cytochrome P450 7A1 (CYP7A1) using HepaRG (AID 2283496)
Procedure, shortened: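 HepaRG, 48 h exposure, 8-pt half-log series from 100 uM, 0.5% DMSO vehicle, duplicates. Readout: TaqMan qRT-PCR mRNA vs three housekeeping genes; bidirectional curve fit against DMSO baseline.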

Measured: AC50

Chain of Cytochrome P450 3A7 (Homo sapiens) (P24462 whole entry, looked up): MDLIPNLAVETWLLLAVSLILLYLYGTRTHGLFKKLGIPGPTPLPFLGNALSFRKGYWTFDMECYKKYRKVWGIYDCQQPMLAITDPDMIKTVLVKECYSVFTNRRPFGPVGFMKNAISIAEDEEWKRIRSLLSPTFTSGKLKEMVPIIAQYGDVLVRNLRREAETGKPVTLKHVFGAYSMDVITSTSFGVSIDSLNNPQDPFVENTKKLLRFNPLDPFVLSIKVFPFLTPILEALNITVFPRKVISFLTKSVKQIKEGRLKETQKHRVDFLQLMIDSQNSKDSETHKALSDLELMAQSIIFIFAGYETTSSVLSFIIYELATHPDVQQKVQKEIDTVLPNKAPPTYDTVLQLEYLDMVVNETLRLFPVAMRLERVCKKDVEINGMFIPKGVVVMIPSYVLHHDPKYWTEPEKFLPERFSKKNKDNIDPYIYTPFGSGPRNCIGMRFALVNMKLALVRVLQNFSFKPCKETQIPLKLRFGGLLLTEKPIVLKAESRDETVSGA
Chain of Hypoxia-inducible factor 1-alpha (Homo sapiens) (Q16665 whole entry, looked up): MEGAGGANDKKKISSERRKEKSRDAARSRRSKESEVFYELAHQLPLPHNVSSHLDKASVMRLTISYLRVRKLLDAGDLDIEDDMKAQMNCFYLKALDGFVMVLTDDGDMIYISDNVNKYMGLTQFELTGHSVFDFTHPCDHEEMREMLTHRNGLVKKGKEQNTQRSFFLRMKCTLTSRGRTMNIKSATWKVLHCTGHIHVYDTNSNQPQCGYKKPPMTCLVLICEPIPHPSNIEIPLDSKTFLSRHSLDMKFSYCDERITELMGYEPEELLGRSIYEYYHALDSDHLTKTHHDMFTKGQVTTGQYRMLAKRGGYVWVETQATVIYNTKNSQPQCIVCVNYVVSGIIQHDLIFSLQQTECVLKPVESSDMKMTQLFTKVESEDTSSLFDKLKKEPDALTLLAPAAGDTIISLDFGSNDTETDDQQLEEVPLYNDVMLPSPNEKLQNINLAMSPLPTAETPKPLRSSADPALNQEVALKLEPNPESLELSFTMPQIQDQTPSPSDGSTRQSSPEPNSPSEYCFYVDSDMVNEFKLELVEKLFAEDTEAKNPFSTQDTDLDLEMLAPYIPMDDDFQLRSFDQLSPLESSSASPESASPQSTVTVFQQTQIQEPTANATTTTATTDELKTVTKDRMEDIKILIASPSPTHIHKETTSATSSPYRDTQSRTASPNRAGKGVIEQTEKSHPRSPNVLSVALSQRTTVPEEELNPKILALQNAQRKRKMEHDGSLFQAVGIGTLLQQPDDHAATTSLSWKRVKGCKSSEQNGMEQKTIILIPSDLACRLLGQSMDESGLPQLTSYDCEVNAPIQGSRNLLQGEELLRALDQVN

C/C=C/C=C/C(=O)O
active: [7] 0.256 µM
not listed: [16] | CYP3A5 (gene 1577) | [17] | [18]
inactive: all other assays above

Nc1nc(Cl)nc2c1ncn2[C@H]1C[C@H](O)[C@@H](CO)O1
active: [2] 0.272 µM | CYP3A5 (gene 1577) 0.481 µM | [5] 1.33 µM | [17] 5.92 µM | [6] 1.76 µM | [7] 1.24 µM | [8] 5.75 µM | [13] 1.49 µM | [14] 2.39 µM
inactive: [1] | [16] | [3] | [9] | [10] | [11] | [15]

COc1ccc(OC(F)(F)F)cc1CN[C@H]1CCCN[C@H]1c1ccccc1
inactive: [3] | [4] | [8] | [9] | [10] | [12] | HGF (gene 3082) | [14]
active: [1] 72.8 µM | [16] 50 µM | [2] 86.6 µM | [5] 77.9 µM | [17] 15.8 µM | [6] 5.08 µM | [7] 90.1 µM | [11] 73.3 µM | [13] 78.8 µM | [15] 75.7 µM

O=C1c2c(O)cccc2Cc2cccc(O)c21
not listed: CYP3A5 (gene 1577) | [18]
inactive: all other assays above

CC(=O)[C@@]1(O)CC[C@H]2[C@@H]3CCC4=CC(=O)CC[C@]4(C)[C@H]3CC[C@@]21C
not listed: [4] | [12] | [13] | CYP3A5 (gene 1577) | [17] | [18]
inactive: all other assays above

Nc1nc(=S)c2[nH]cnc2[nH]1
active: [1] 8.69 µM | [2] 7.2 µM | [3] 0.586 µM | [5] 9.73 µM | [17] 7.06 µM | [18] 10.2 µM | [6] 7.68 µM | [7] 15.3 µM | [13] 7.48 µM | [14] 20.5 µM
inactive: [16] | CYP3A5 (gene 1577) | [8] | [9] | [10] | [12] | HGF (gene 3082) | [15]

From PubChem BioAssay (EPA / NIEHS)
